Bioassay records as filed in PubChem.
A selection: hits, their analogues and other compounds. The true share with any hit is near 5.3%.
SUMO Mot1 rescue: yeast Mot1-301 growth rescue at high temperature, primary screen, SUMOylation pathway inhibitor project, S. cerevisiae, ATP luminescence, 38.5C; 320,000 tested, 1% active; growth rescue, % at 18.8 µM; AID 2716, 2010; S. cerevisiae Mot1-301 growth rescue; percent above DMSO median, 100 means doubled;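 active = every valid replicate shows activation above 250% relative to neutral control wells; inactive = the rest, any valid replicate at or below 250%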;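 note: OY570 slx delta 5 strain wells were the positive control but not used for scaling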
PfM18AAP inh-1: PfM18AAP inhibitors, malaria aminopeptidase, primary screen, biochemical, QFRET, recombinant enzyme. inhibition, % at 7.35 µM. 290,000 tested, 1.2% active. M18 aspartyl aminopeptidase (Plasmodium falciparum 3D7). AID 1822, 2009. H-Glu-NHMec fluorogenic cleavage;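 active = inhibition above the campaign mean inhibition over all tested compounds plus 3 SD, cut at about 28% in these data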;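 note: 0% = plate median of test compound wells and 100% = 2 mM ZnCl2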
HIF activator: HIF pathway transcriptional activators, primary screen, cell-based, U2OS HRE-luciferase, luminescence; U2OS HRE-luciferase reporter; normalized: DMSO 0%, desferrioxamine 100%; activation, % at 7.5 µM (by protocol); AID 1910, 2009; 300,000 tested, 0.32% active;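 active = mean activation of at least 10% of the iron chelator positive control signal, with at least half of replicates also reaching 10%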
ALR inh: inhibitors of human ALR sulfhydryl oxidase, primary screen, biochemical, H2O2 detection, HRP-luminol luminescence, single point | inhibition, % (concentration not given with the values) | 290,000 tested, 3.8% active | purified ALR, DTT oxidation | FAD-linked sulfhydryl oxidase ALR (Homo sapiens), P55789 | AID 485317, 2010;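 active = mean replicate inhibition above about 79%, with every replicate also reaching it, limit read from the data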
Target sequence (P55789 whole entry, looked up): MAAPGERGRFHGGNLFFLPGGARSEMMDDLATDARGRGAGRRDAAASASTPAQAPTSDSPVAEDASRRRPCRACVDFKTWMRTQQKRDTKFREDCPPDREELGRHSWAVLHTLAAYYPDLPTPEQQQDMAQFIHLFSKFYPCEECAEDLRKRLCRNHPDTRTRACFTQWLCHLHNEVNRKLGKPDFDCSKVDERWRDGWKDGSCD
PfM18AAP inh-2: PfM18AAP inhibitors, malaria aminopeptidase, confirmation, biochemical, QFRET, recombinant enzyme, triplicate. H-Glu-NHMec fluorogenic cleavage. 2,400 tested, 28% active. shares compounds with PfM18AAP inh-1. inhibition, % at 7.35 µM;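 active = mean inhibition over replicate wells above the hit cutoff set for the earlier primary screen, cut at about 29% in these data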;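 note: 0% = median of test compound wells and 100% = 2 mM ZnCl2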
CTSL1 confirm: cathepsin L1 inhibitors, retest, confirmation, counter-screen for PFM18AAP inhibitor project, biochemical, QFRET, triplicate; shares compounds with PfM18AAP inh-1; purified cathepsin L1, Z-Leu-Arg-MCA fluorescence; inhibition, % at 5.96 µM; 2,400 tested, under 10 active; AID 2178, 2009;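 active = average inhibition across replicates above the hit cutoff set in the earlier primary screen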;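 note: 0% = median of test compound wells and 100% = Z-Phe-Ala-diazomethylketone 1 µM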
Target sequence (P07711 whole entry, looked up): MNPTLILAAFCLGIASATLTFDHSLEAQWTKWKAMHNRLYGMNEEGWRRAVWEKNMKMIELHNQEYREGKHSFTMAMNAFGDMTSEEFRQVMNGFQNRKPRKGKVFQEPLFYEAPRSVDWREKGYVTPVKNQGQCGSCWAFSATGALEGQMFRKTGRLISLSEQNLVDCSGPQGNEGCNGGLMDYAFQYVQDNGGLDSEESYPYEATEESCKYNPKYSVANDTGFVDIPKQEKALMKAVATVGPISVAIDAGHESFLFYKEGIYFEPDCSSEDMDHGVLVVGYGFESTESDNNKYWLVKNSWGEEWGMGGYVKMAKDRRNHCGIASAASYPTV
Active calls of the source: *; . = no result given.

SMILES	SUMO Mot1 rescue	PfM18AAP inh-1	HIF activator	ALR inh	PfM18AAP inh-2	CTSL1 confirm
Cc1ccc(NS(=O)(=O)c2cccc(C(=O)NCC(c3ccco3)N3CCCCC3)c2)cc1 (stereo not given)	-16.5	-10.6	-0.2	1.0	.	.
O=c1c2ccccc2sn1-c1ccc(S(=O)(=O)N2CCCC2)cc1	38.2	33.1*	-0.1	7.3	-22.5	-3.6
CCN(CC(=O)Nc1ccc(OC)cc1)CC(=O)Nc1ccc(Cl)cc1F	-3.3	-1.0	0.0	-6.0	.	.
Cc1ccc(S(=O)(=O)NCc2ccccc2)cc1C(=O)N1CCCC(C(F)(F)F)C1 (stereo not given)	1.3	.	0.7	1.0	.	.
CCc1ccc(NC(=O)Nn2cnnc2)cc1	2.8	55.2*	0.7	-5.6	30.2*	-4.2
Cc1cc(C)nc(SCC(=O)Nc2cc(C)on2)n1	17.2	3.5	0.3	-13.8	.	.
COc1ccc(C(C)=O)cc1CN1C(=O)NC(c2ccccc2)(c2ccccc2)C1=O	-3.3	-1.1	0.1	-7.4	.	.
CCS(=O)(=O)c1cc([N+](=O)[O-])c(Sc2ccccc2NC(C)=O)s1	-2.3	35.4*	0.9	4.4	-31.7	1.6
CCn1cc(CN2CCC(n3nccc3NC(=O)c3ccccc3C)CC2)cn1	3.3	-6.7	0.0	0.0	.	.
COc1ccc(-c2cc(C#N)nc(Cl)n2)cc1	-1.5	2.4	0.1	16.0	.	.
O=c1cc(CO)oc(C(Nc2ccccn2)c2ccsc2)c1O (stereo not given)	13.8	2.0	0.2	-23.2	.	.
CCOC(=O)c1[nH]cnc1C(=O)NC1CCN(C(=O)OC(C)(C)C)CC1	-17.1	.	.	0.9	.	.
COc1ccc(O)c(/C=C2/SC(=S)N(Cc3ccccc3)C2=O)c1	-4.6	41.6*	-0.5	2.8	-4.3	3.5
CC(C)(C)C(=O)/C(=C/c1ccc(Cl)cc1)n1cncn1	431.1	-7.5	6.1	1.3	.	.
COc1ccc(Cl)cc1NC(=O)COC(=O)Cc1cc(OC)c(OC)c(OC)c1	12.5	.	.	-2.0	.	.
COc1ccc(OCc2cc(C(=O)N3CCC(c4ccccc4)CC3)no2)c(Cl)c1	9.9	3.5	3.1	-3.9	.	.
CN(C)c1nc2c(c(=O)[nH]c(=O)n2C)n1CCOc1ccccc1	-8.0	1.6	0.8	-4.0	.	.
S=C(NNC(=S)Nc1ccccc1)Nc1ccccc1	-12.0	50.1*	3.3	2.3	0.8	-1.1
O=C1CC(SC(=Nc2ccccc2)Nc2ccccc2)C(=O)N1c1ccc(Cl)cc1 (stereo not given)	-7.4	3.0	-0.2	0.1	.	.
N#CCCNS(=O)(=O)c1ccc(C(=O)OCCCOC(=O)c2ccc(S(=O)(=O)NCCC#N)cc2)cc1	-26.2	-1.5	0.1	-1.2	.	.
COCC(C)NC(=O)NC1(C(F)(F)F)Oc2ccc(Cl)cc2O1 (stereo not given)	13.7	79.5*	2.0	-4.7	66.1*	2.7
Nc1ncnc(Sc2ncccn2)c1[N+](=O)[O-]	.	33.7*	4.2	.	-89.9	1.8
CSc1nc(=S)c2[nH]c(=S)[nH]c2[nH]1	-16.8	45.9*	-1.3	98.5*	40.0*	-3.0
Cc1cc(C)cc(C(=O)n2cnnc2N)c1	-1.5	47.5*	0.0	8.1	59.2*	4.8
COc1cccc2c1OC1(C)CC2/C(=C(\C)O)C(=O)N1 (stereo not given)	-7.2	-2.8	0.1	5.1	.	.
SMILES	SUMO Mot1 rescue	PfM18AAP inh-1	HIF activator	ALR inh	PfM18AAP inh-2	CTSL1 confirm
Cc1ccc(-c2nnn(CC(=O)N(CC(=O)NC3CCCC3)c3cnc4ccccc4c3)n2)o1	21.8	43.8*	-0.1	-16.4	-36.4	4.0
CC(=O)ONC(=Nc1ccccc1)c1nonc1N	-7.4	36.0*	0.1	16.4	-6.2	-46.4
C=CCSc1nnc(NC(=O)c2c(CC)noc2C)s1	-4.0	.	-0.2	5.4	.	.
Cc1cccc2sc(NNC(=O)c3ccc4c(c3)OCCO4)nc12	16.4	33.7*	0.2	.	-12.6	-5.8
CCCNc1c(N)c(=O)oc2ccccc12	12.6	48.6*	.	34.0	-2.7	-5.7
c1ccc(CN2CCC3(CC2)Nc2ccccc2S3)cc1	-2.8	34.3*	0.4	16.4	-54.5	5.3
COc1cccc(-n2c(SCc3cc(=O)oc4cc(O)c(O)cc34)nc3ccccc3c2=O)c1	-13.0	55.9*	-0.8	-24.5	-10.1	5.9
COc1cc(SC)ccc1C(=O)N1CCN(c2ccccc2)CC1	5.3	-9.9	0.5	51.2	.	.
COc1cc(C(=O)Nc2ccc(S(=O)(=O)N(C)c3ccccc3)cc2)cc(OC)c1OC	-11.8	-9.6	0.2	-5.8	.	.
CCc1nnc(N/N=C/c2cc(C)c(C)cc2C)n1N	13.5	40.0*	-1.9	-19.6	-19.8	1.6
Cc1nc(SCc2ccc(O)c([N+](=O)[O-])c2)c([N+](=O)[O-])[nH]1	15.6	47.5*	-0.6	47.2	-2.6	2.5
CCCCCCOc1ccc(/C=N/NC(=O)C2CC2)cc1	0.5	-6.2	.	-12.2	.	.
CCN(CC)CCN(C(=O)c1ccc2ncsc2c1)c1nc2cc3c(cc2s1)OCO3	-3.6	46.6*	1.2	23.2	-4.7	5.9
O=C(NNc1cc(C(F)(F)F)ccc1Cl)c1ccc(=O)[nH]c1	-3.6	44.4*	-1.2	-6.2	19.0	1.5
COc1ccc(-n2nc3c(c2NC(=O)c2ccc(Br)o2)CS(=O)(=O)C3)cc1	-11.4	3.7	0.5	-25.2	.	.
CN(C[C@@H](Cc1cccc2ccccc12)N(C[C@H](Cc1ccccc1)N(CCc1ccccc1)N=O)N=O)N=O	-18.7	-4.9	0.2	-6.2	.	.
NC(=O)NNc1cccc(Cl)n1	-4.0	47.0*	0.1	.	7.9	1.2
COc1ccc(-c2cc(C#N)nc(NN)n2)cc1	-5.1	36.5*	-0.4	-0.4	36.0*	6.0
Cc1ccc(N2CSC3=C(C#N)C(c4cccs4)CC(=O)N3C2)cc1 (stereo not given)	12.0	33.0*	2.2	-13.7	-5.9	5.9
CCOCCCNC(=S)NNC(=O)CCn1nc(C)c(Br)c1C	5.0	-5.7	0.0	6.9	.	.
O=C(O)c1cc([N+](=O)[O-])c(N2CCCC2)c([N+](=O)[O-])c1	70.0	38.1*	-0.1	10.4	13.5	0.2
COCCCN(CC(=O)Nc1ccc(F)cc1)S(=O)(=O)c1cccs1	-3.3	.	.	.	.	.
CC1CCC2(CC1)NC(=S)N(c1ccccc1)N2 (stereo not given)	106.7	44.9*	0.0	93.4*	-24.4	1.7
O=C(Nc1ccc2c(c1)Cc1ccccc1-2)c1cccnc1	4.4	-0.1	5.5	-7.4	.	.
